Test results reported in paper PMC6602471.

molecular target: RUNX1 (Homo sapiens, UniProt Q01196 1-453); experiment: custom PBM; custom protein-binding microarray; buffer, salt, pH and temperature not stated; high values mean tight binding; details: dsDNA, one strand shown
Sequence (Q01196 whole entry): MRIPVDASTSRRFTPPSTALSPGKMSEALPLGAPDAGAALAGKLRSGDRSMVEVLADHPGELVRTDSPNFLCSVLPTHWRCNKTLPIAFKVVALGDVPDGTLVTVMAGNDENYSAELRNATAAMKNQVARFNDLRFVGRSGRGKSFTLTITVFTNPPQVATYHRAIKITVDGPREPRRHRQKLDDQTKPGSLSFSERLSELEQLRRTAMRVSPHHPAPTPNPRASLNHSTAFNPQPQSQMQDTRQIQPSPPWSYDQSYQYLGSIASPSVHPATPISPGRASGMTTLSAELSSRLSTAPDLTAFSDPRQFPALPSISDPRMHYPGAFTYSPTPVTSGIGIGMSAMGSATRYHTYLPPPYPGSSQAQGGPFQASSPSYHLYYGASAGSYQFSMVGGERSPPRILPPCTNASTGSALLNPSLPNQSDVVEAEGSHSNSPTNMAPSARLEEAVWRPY

Binding signal, 10.9 log fluorescence intensity:
GCATACGGCTGACGTGAGCCACATACGCACACATACACATACACACATACACATACGCAC
GCGCACATATCCCGTAAATCATACACGCACACATACACATACACACATACACATACGCAC
GCGCACATTTCTCGTAAATCATACACGCACACATACACATACACACATACACATACGCAC
GCGCACATTTCCCGTAAATTATACACGCACACATACACATACACACATACACATACGCAC
GCATACCGCTGACGTCAGCCACATACGCACACATACACATACACACATACACATACGCAC
CGCGCACTCTGTGGCTGCGCACATACGCACACATACACATACACACATACACATACGCAC
CGCGCACTCTGTGGATGCGCACATACGCACACATACACATACACACATACACATACGCAC

Binding signal, 11.3 log fluorescence intensity:
CGCGCACTCTGTGGTTGCCCACATACGCACACATACACATACACACATACACATACGCAC
CGCGCACTCTGTGGTTGTGCACATACGCACACATACACATACACACATACACATACGCAC

Binding signal, 12.3 log fluorescence intensity:
CGCGCACTCTGTGGTTTCGCACATACGCACACATACACATACACACATACACATACGCAC

Binding signal, 11 log fluorescence intensity:
GCGCACATTTCCCGTACATCATACACGCACACATACACATACACACATACACATACGCAC
GCATACGGCTGACGTCGGCCACATACGCACACATACACATACACACATACACATACGCAC
GCATACGGCTAACGTCAGCCACATACGCACACATACACATACACACATACACATACGCAC
GCGCACATTTCCCGTTAATCATACACGCACACATACACATACACACATACACATACGCAC
